Drawing on PubChem BioAssay AID620 (Sanford-Burnham Center for Chemical Genomics, 2007), this text covers cytotoxicity for 62 compounds.

SMILES strings stand for the structures. Out of some 87,000 compounds screened, about 360 (0.41%) were called active. Cut-off read from the data, not from the text of the source: active = cytotoxicity above about 50%; inactive = the rest. For the sample, actives were picked, then their nearest neighbours and some compounds at random.

The assay can be described thus: cytotoxicity in HT1080 fibrosarcoma cells, cell-based, fluorescence readout (AID 620).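 Note: cells exposed to compound overnight then 4 h with Alamar Blue; 0% = vehicle DMSO and 100% = killing control.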 The settings on record: HT1080 viability, at 10 µM, stronger effect = higher value.
Take `Cn1nc(-c2ccccc2)c(-c2nc(-c3cccc(C(F)(F)F)c3)no2)c1Cl`: the cytotoxicity was 6.9% (inactive).
As for `c1ccc2[nH]c(CSc3nc4ccccc4s3)nc2c1`, the figure is -3.3% (inactive); as for `O=C(NCc1cccs1)c1noc2c1CCCCC2`, -0.7% (inactive); as for `COc1ccc(C(N)=O)cc1N`, 2.5% (inactive).
The result for `CCOc1cc(S(=O)(=O)N2CC=C(c3ccc(F)cc3)CC2)c(OCC)cc1-n1cnnn1` reads 52.5% (active).
As for `O=C(N1CCOCC1)N1CCN(c2ccccn2)CC1`, the figure is 6.2% (inactive); as for `CC(=O)N1[C@H](Cc2ccccc2)C=C[C@]1(C)C(=O)NCc1ccc(C)o1`, -2.9% (inactive).
For the compound `Cc1c(C(=O)NC2CCCCC2)oc2c1C(=O)CC(C)(C)C2`, the cytotoxicity was -3.7% (inactive).
The result for `CC1=CC(C)(C)N(S(=O)(=O)c2ccc(C)cc2)c2ccc(C)cc21` reads 64.1% (active); that for `COc1ccc(NC(=O)CC(=O)Nc2ccc(OC)cc2OC)c(OC)c1`, -3.5% (inactive).
As for `COCCCNC(=O)Cn1cc2c(n1)CCC(C)C2` (configuration not stated), the cytotoxicity was -3.5% (inactive).
The result for `COc1ccccc1NC1=NC(c2ccc(Cl)cc2)N=C(N)N1` (configuration not stated) reads 60.5% (active); that for `Cn1c2ccccc2c2cc(C(=O)O)ccc21`, 6.9% (inactive); that for `Cc1ccc(NC2=NCC(=O)N2Cc2ccccc2)c(C)c1`, -14.9% (inactive).
`O=C(Nc1cccc(-c2cnc3ccccc3n2)c1)c1ccco1`: the cytotoxicity is -2.2% (inactive).
As to `Cc1cccc(N2CCN(C(=O)c3ccncc3)CC2)c1C`, the cytotoxicity was 21.3% (inactive).
As for `CS(=O)(=O)N(CC(=O)N1CCCCC1)c1sc2c(c1C#N)CCCC2`, the figure is 15.6% (inactive); as for `CC(=O)N1CCc2cc(S(=O)(=O)NC(C(=O)Nc3nc(C)cs3)C(C)C)ccc21` (configuration not stated), 11.9% (inactive); as for `O=C(NCC(c1cccs1)N1CCOCC1)c1ccc(Br)o1` (configuration not stated), 56.3% (active).
As to `Cc1[nH]c(=O)[nH]c(=O)c1S(=O)(=O)N1c2ccc(F)cc2CCC1C` (configuration not stated), the cytotoxicity was -0.4% (inactive).
As for `CCOc1ccc(S(=O)(=O)Nc2cc(OC)ccc2OC)cc1`, the figure is 59.8% (active); as for `c1ccc(-c2noc(C3CCCCC3)n2)nc1`, -7.2% (inactive).
The result for `COc1ccc(Br)cc1/C(C)=N/NC1=NCCN1` reads -8.6% (inactive).
As for `O=C(O)C1CC=CCC1C(=O)Nc1ccc(S(=O)(=O)N2CCCc3ccccc32)cc1` (configuration not stated), the figure is -8.5% (inactive).
For `O=C(Nc1ccc2nc(-c3cccs3)[nH]c2c1)c1cccs1`, the cytotoxicity was 17% (inactive).
The result for `COc1cccc(/C(O)=C2\C(=O)C(=O)N(c3ccccn3)C2c2cccc(OC)c2OC)c1` (configuration not stated) reads 21.5% (inactive); that for `CSc1cc(-c2ccccc2)n(Cc2c(Cl)cccc2Cl)c(=O)c1C#N`, 58.7% (active).
`O=C(NC1=NCCS1)c1ccncc1`: the cytotoxicity is -1.5% (inactive).
On to `O=C(CSc1ncn(-c2ccccc2)n1)c1cccs1`, for which the cytotoxicity was -3.1% (inactive).
The result for `COc1ccc(C(=O)c2ccc(Cl)cc2)c2ccccc12` reads -14.8% (inactive).
As for `CCSc1nnc(NC(=O)c2ccc(Br)s2)s1`, the figure is 68.3% (active); as for `CS(=O)(=O)N1CCCC(C(=O)NCCCN2CCc3ccccc3C2)C1` (configuration not stated), -1.1% (inactive); as for `CCn1c(SCC(=O)Nc2ccc3c(c2)OCCO3)nnc1-c1ccccn1`, 37% (inactive).
As for `CNC(=O)c1ncnnc1N(C)C(=O)NCc1ccccc1`, the cytotoxicity is -2.1% (inactive).
As for `CCn1c(SCC(=O)c2cc(C)n(C)c2C)nnc1-c1ccccc1`, the figure is 15.3% (inactive); as for `COc1ccc(-n2nnnc2S(=O)(=O)Cc2ccc(C(=O)O)cc2)cc1`, 11.4% (inactive); as for `O=S(=O)(c1ccc(Cl)cc1)N1c2ccccc2Oc2nc3ccccc3nc21`, 3.8% (inactive).
The result for `CCOc1ccc2nc(-c3ccccc3)[nH]c2c1` reads 66.7% (active); that for `CCOc1cccc(N2C(=O)CC(N3CCC(C(N)=O)(N4CCCCC4)CC3)C2=O)c1` (configuration not stated), -6.9% (inactive).
The result for `CCOC(=O)c1sc(Nc2ccccc2)nc1C` reads 15% (inactive); that for `O=C(O)C1C2CCC(O2)C1C(=O)Nc1cnn(Cc2ccccc2)c1` (configuration not stated), 13% (inactive).
For the compound `COc1ccc(NC(=O)c2cc(=O)c3ccccc3o2)cn1`, the cytotoxicity is 7% (inactive).
As for `O=C(NCCN1CCN(c2ccccc2F)CC1)C1CC(=O)N(C2CCCC2)C1` (configuration not stated), the figure is 7% (inactive); as for `Cc1c(NC(=O)CSc2ccccn2)c(=O)n(-c2ccccc2)n1C`, 1.3% (inactive); as for `COc1cc(C(=O)Nc2nc3ccccc3s2)ccc1OCc1c(C)noc1C`, -13% (inactive).
The result for `COc1ccc(C2=Nn3c(nnc3-c3ccc(OC)cc3)SC2)cc1` reads 62.4% (active).
The result for `O=C(CSc1nnc(-c2cccs2)n1Cc1ccco1)Nc1ccc2c(c1)OCO2` reads 1.2% (inactive).
`Nc1ccc(C(=O)n2c3ccccc3c3ccccc32)cc1`: the cytotoxicity is 52.6% (active).
As for `C=CCOn1c(C)c(C(C)=O)c2c3nonc3ccc21`, the cytotoxicity is 2.2% (inactive).
In the case of `COc1ccc(-c2cc(C(F)(F)F)nc(S(C)(=O)=O)n2)cc1`, the cytotoxicity was 11.7% (inactive).
As for `CSc1nc2ccc(S(=O)(=O)N(C)C)cc2s1`, the figure is -0.9% (inactive).
As for `CN(C)CC(C(=O)c1ccccc1)c1ccccc1` (configuration not stated), the figure is 57.7% (active); as for `CN(C)S(=O)(=O)c1ccc(S(=O)(=O)N(Cc2ccco2)Cc2ccccc2Cl)cc1`, -1.9% (inactive); as for `CC(C)Cc1cc(C(=O)Nc2cc(Cl)ccc2Cl)no1`, 1.8% (inactive).
Regarding `Cc1cccc(NC(=S)N2N=CCC2c2ccccc2)c1` (configuration not stated), the cytotoxicity was -1.4% (inactive).
On to `CCCCCCCCCCn1c2c(c(=N)c3c1CCC3)CCC2`, for which the cytotoxicity was 38.3% (inactive).
The result for `COc1cccc(C2N(c3ccccn3)C(=O)C3CCCN32)c1OC` (configuration not stated) reads -9.8% (inactive).
As for `Nc1c(C(=O)NCc2ccccc2)nnn1Cc1ccc(F)cc1`, the figure is 1.7% (inactive); as for `CNC(=O)[C@@]1(C)C=C[C@@H](Cc2ccccc2)N1C(=O)OC`, -1% (inactive).
Regarding `COC(=O)C(Cc1cnc(Cl)s1)(C(=O)OC)c1ccc([N+](=O)[O-])cc1[N+](=O)[O-]`, the cytotoxicity is -2% (inactive).
The result for `O=S(=O)(c1ccccc1)N1CCN(S(=O)(=O)c2ccccc2)C1` reads -4.1% (inactive); that for `COc1cccc(N2CCN(C(=O)c3[nH]c(C)c(C(C)=O)c3C)CC2)c1`, 51% (active).
